Screens deposited in PubChem BioAssay by several laboratories.
E coli growth-1: counter-screen for AddAB inhibitors: E. coli growth inhibition; E. coli V3065 growth, OD600 absorbance, 18 h; inhibition, % at 11.9 µM; 330,000 compounds, 0.27% hits;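 active means inhibition above the campaign's mean inhibition across all tested compounds plus 3 SD, cut at about 9.9% in these data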;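 further: uninfected addAB+ strain grown without phage in ampicillin broth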
AddAB inh: less growth of phage-infected E. coli with AddAB. E. coli expressing H. pylori AddAB, absorbance growth. inhibition, % at 11.9 µM. 330,000 compounds, 0.29% hits; in the data active means inhibition above about 12%
phage Ecoli inh: E. coli growth loss with phage present. growth absorbance. inhibition, % at 11.9 µM. 360,000 compounds, 0.26% hits. AID 651602; in the data active means inhibition above about 11%
Tat export inh: E. coli Tat transport inhibition. E. coli MC4100 TorA-mCherry Tat export, fluorescence. inhibition, % at 10 µM. 340,000 compounds, 0.036% hits. AID 488895;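 active means mean replicate inhibition at least 50% and at least half of replicates individually reaching 50%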;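 further: exported cargo escapes ClpAP degradation while cytoplasmic cargo is degraded and loses fluorescence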
E coli growth-2: blocks Escherichia coli growth; OD600, 23 h; hits give low values; 330,000 compounds, 0.21% hits; AID 1053175; OD600 absorbance (test concentration not listed);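 active means OD600 absorbance below the run mean of sample wells minus 3.6 SD, in any replicate, cut at about 0.56 in these data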
Of the large screens only hits and unclear results are named; the others gave an inactive call. Shown are actives, neighbours in structure and some others; about 0.51% of the full set was active somewhere.

COc1ccccc1C(=O)NC(=Nc1nc2ccccc2o1)NC(=O)c1ccccc1OC	E coli growth-1 13.3, AddAB inh 14.0
O=C(NCCc1ccccc1)c1ccnc(C=NO)c1	none (no result: E coli growth-1, AddAB inh, phage Ecoli inh, Tat export inh)
N#Cc1c(NC(=O)c2ccccc2)sc2c1CCC2	none
CCN1/C(=C/c2ccc3ccccc3[n+]2CC)C=Cc2ccccc21	E coli growth-1 11.0, phage Ecoli inh 12.2 (no result: E coli growth-2)
COc1ccc(N(CC(=O)NN=Cc2cc3ccc(OC)cc3nc2Cl)S(=O)(=O)c2ccccc2)cc1	none (no result: E coli growth-1, AddAB inh, phage Ecoli inh, Tat export inh)
O=C1CCN(CCc2ccccc2)CCN1C(CSc1ccccc1)Cc1ccccc1 (stereo not given)	none (no result: E coli growth-1, AddAB inh, phage Ecoli inh, Tat export inh)
OCCNc1nc(Nc2ccccc2)nc2ccccc12	none
CC1CN(C(C)CO)C(=O)c2cc(NC(=O)Cn3cnnn3)ccc2OC1CN(C)CC1CCCCC1 (stereo not given)	none (no result: E coli growth-1, AddAB inh, phage Ecoli inh, Tat export inh)
O=C1C=C(c2ccc(C(=O)O)c(Cl)c2)CC(c2ccc3c(c2)OCO3)C1 (stereo not given)	none (no result: E coli growth-1, AddAB inh, phage Ecoli inh, Tat export inh)
O=c1c(Br)ccc(Br)cc1Br	E coli growth-2 0.523 (no result: E coli growth-1, AddAB inh)
Oc1c(Br)cc(Br)cc1/C=N/NC(=S)N[C@H]1CC2C=CC1C2 (stereo not given in full)	E coli growth-1 10.1 (no result: E coli growth-2)
COCCN=c1scc(-c2ccco2)n1/N=C/c1ccc(O)c(O)c1O	none (no result: E coli growth-2)
O=C1CN(N=Cc2ccc([N+](=O)[O-])o2)C(=O)N1	E coli growth-2 0.457 (no result: E coli growth-1, AddAB inh, phage Ecoli inh, Tat export inh)
O=C(CSc1ccc2nnc(-c3ccccn3)n2n1)Nc1ccc2c(c1)OCO2	E coli growth-1 78, AddAB inh 97
Cc1cc(NN=Cc2c[nH]c3ccccc23)c2ccccc2n1	none (no result: E coli growth-1, AddAB inh, phage Ecoli inh, Tat export inh)
Cc1ccc(NC(=O)C2CCCN(c3ncccn3)C2)cc1F (stereo not given)	E coli growth-1 9.8
OCCNc1nc(Nc2ccc(Br)cc2)nc2ccccc12	E coli growth-2 0.404 (no result: Tat export inh)
COc1ccc(NC(=O)NNC(=O)c2ccc3ccccc3c2O)c(OC)c1	phage Ecoli inh 12
O=C(O)Cn1cc(F)c(=O)[nH]c1=O	none (no result: phage Ecoli inh, Tat export inh)
C#CCOCCOCCOCCNc1nc(N2CCN(C(=O)C(Cc3cc4ccccc4[nH]3)n3cc(C(N)CC(C)C)nn3)CC2)nc(N2CCN(C(=O)C(CCC(=O)O)n3cc(C(N)C(C)CC)nn3)CC2)n1 (stereo not given)	none (no result: E coli growth-1, AddAB inh, phage Ecoli inh, Tat export inh)
Cc1c(C=NNC(=O)C2COc3ccc(C(C)(C)C)cc3O2)c2ccccc2n1C (stereo not given)	none (no result: E coli growth-1, AddAB inh, phage Ecoli inh, Tat export inh)
O=C1C=C(NCc2ccccc2)c2ccccc2C1=O	E coli growth-2 0.47 (no result: E coli growth-1, AddAB inh)
Cc1nc2c(C)cccn2c1C(=O)NN=Cc1ccccc1[N+](=O)[O-]	none (no result: E coli growth-1, AddAB inh, phage Ecoli inh, Tat export inh)
COc1ccc(C2=NS(=O)(=O)N(C)C(C(=O)NCc3ccco3)=C2)cc1OC	none
Cc1conc1NC(c1cccs1)c1ccc2cccnc2c1O (stereo not given)	E coli growth-1 13, AddAB inh 13 (no result: phage Ecoli inh, Tat export inh, E coli growth-2)
CC(C)c1ccc2c(c1)CC[C@H]1[C@](C)(CN)CCC[C@]21C	none (no result: E coli growth-1, AddAB inh, E coli growth-2)
O=C(NN=C/C(Br)=C\c1ccccc1)c1ccc2nc[nH]c2c1	none (no result: E coli growth-1, AddAB inh, phage Ecoli inh, Tat export inh)
CNc1nc(NCc2ccccc2)c2ccccc2n1	E coli growth-2 0.482
Cc1cc(O)c2c(c1O)C(=O)[C@]13C(=C2O)C(=O)[C@@H]2[C@@H](O)[C@H]1[C@@H]1[C@H](O)[C@H]3C(=O)C3=C(O)c4c(O)cc(C)c(O)c4C(=O)[C@]312	E coli growth-1 9.9 (no result: phage Ecoli inh)
O=C(Cc1cccc2ccccc12)NN=Cc1ccc2cccc(O)c2n1	none (no result: E coli growth-1, AddAB inh, phage Ecoli inh, Tat export inh)
Oc1c(Cl)cc(CN2CCCCC2)c2cccnc12	E coli growth-1 11 (no result: phage Ecoli inh, E coli growth-2)
O=C1C=C(c2ccc3cc[nH]c3c2)CC(c2ccc3c(c2)OCO3)C1 (stereo not given)	none (no result: E coli growth-1, AddAB inh, phage Ecoli inh, Tat export inh)
c1ccc(Nc2nc(NCC3CCCO3)c3ccccc3n2)cc1 (stereo not given)	E coli growth-2 0.468
Cc1nc(SC(=Cc2ccc(-c3cccc(Cl)c3)o2)C(=O)O)n[nH]1	none (no result: E coli growth-1, AddAB inh, phage Ecoli inh, Tat export inh)
CC(=O)NC(c1cccs1)c1cc(F)c2cccnc2c1O (stereo not given)	none
O=[N+]([O-])/C=C/c1cc2ccccc2[nH]1	E coli growth-2 0.5
CCSc1ccc(C2C3C(=O)N(C)C(=O)C3[C@]3(C(=O)OC)CCCCN23)cc1OC (stereo not given in full)	none (no result: E coli growth-1, AddAB inh, phage Ecoli inh, Tat export inh)
Cc1c(C)c2cccnc2c2ncccc12	E coli growth-1 47.2, AddAB inh 47.2, E coli growth-2 0.253 (no result: phage Ecoli inh)
Cc1nnsc1C(=O)NNc1c(Cl)cccc1Cl	E coli growth-2 0.476
CCC(C)c1ccc(C(C)NC(=S)NC2CCCCC2)cc1 (stereo not given)	E coli growth-1 11 (no result: E coli growth-2)
Nc1[nH]c(=O)ncc1-c1ccc([N+](=O)[O-])cc1	none (no result: E coli growth-1, AddAB inh, Tat export inh, E coli growth-2)
CCN1C(=Cc2ccc3ccccc3[n+]2CC)C=Cc2ccccc21	E coli growth-2 0.493 (no result: E coli growth-1, AddAB inh, phage Ecoli inh, Tat export inh)
O=C(CN1CCCc2ccccc21)N/N=C/c1ccccc1	none (no result: E coli growth-2)
CC(C)c1ccc2c(c1)CCC1C(C)(CN)CCCC21C (stereo not given)	E coli growth-2 0.475
Cc1nc2c(Br)cc(Br)cc2cc1O	E coli growth-2 0.56
Cc1ccc(NC(=O)NNC(=O)c2cc3ccccc3cc2O)cc1C	none
Cc1cn(C2CC(N=[N+]=[N-])C(CO)O2)c(=O)[nH]c1=O (stereo not given)	E coli growth-2 0.062 (no result: E coli growth-1, AddAB inh, phage Ecoli inh, Tat export inh)
Nc1ncnc2c1ncn2C1CCCO1 (stereo not given)	none
NC(=S)n1[nH]c(-c2ccc([N+](=O)[O-])cc2)c(N=Nc2ccc(O)cc2)c1=O	E coli growth-1 16.6
C/C(CC(=O)Nc1cc(C)ccn1)=N\NC(=O)c1cccc(C)c1O	phage Ecoli inh 11 (no result: E coli growth-2)
Cc1c(-n2c(SCC(C)C)nc3ccccc3c2=O)c(=O)n(-c2ccccc2)n1C	E coli growth-2 0.391
O=C1C=C(c2cc(C(F)(F)F)cc(C(F)(F)F)c2)CC(c2ccc(Cl)cc2)C1 (stereo not given)	none (no result: E coli growth-1, AddAB inh, phage Ecoli inh, Tat export inh)
FC(F)(F)c1ccccc1C=NN1CCN(Cc2ccccc2)CC1	none (no result: E coli growth-1, AddAB inh, phage Ecoli inh, Tat export inh)
O=S1(=O)N=C(N(CCO)N=Cc2ccccc2)c2ccccc21	none (no result: E coli growth-1, AddAB inh, phage Ecoli inh, Tat export inh)
Cc1noc(NS(=O)(=O)c2ccc(NC(=O)CCn3c(=O)oc4ccccc43)cc2)c1C	E coli growth-1 10.5
Cc1ccc(Nc2c(-c3ccccn3)nc3cccc(C)n23)cc1	E coli growth-2 0.278
O=[N+]([O-])c1nn(-c2ccc3c(c2)OCCO3)n(O)c1=NCCCO	E coli growth-1 14
O=C(Nc1ccccc1SC(=O)c1ccccc1)c1ccccc1	none (no result: E coli growth-1, AddAB inh, Tat export inh, E coli growth-2)
COc1ccccc1C(NC(C)=O)c1cc(Cl)c2cccnc2c1O (stereo not given)	none
Oc1ccc(CN2CCCCC2)c2cccnc12	none
CC(=O)c1cccc(N(CC(=O)NCCc2ccccc2)C(=O)c2csnn2)c1	E coli growth-2 0.534
O=C(O)CN1C(=O)/C(=C\c2cc([N+](=O)[O-])ccc2OCc2ccccc2Cl)SC1=S	E coli growth-2 0.54
CCOc1ccc(C2Nc3cccc4cccc(c34)N2)cc1OC	E coli growth-2 0.555
O=C(NC1C2CC3CC(C2)CC1C3)c1ccc2c(c1)OCO2 (stereo not given)	none
Oc1ccc2c(c1)oc1cc(O)ccc12	none
